Hits are enriched below; roughly 3% of the tested compounds scored in any of these assays.
Measles CPE: protection of cells from measles virus. 140,000 compounds, 1.5% hits. AID 841. protection (pct of control), % at 4 µM. Measles virus-infected cells, CPE protection, absorbance; in the data active means protection mostly above about 24%, no sharp cut-off; inactive means mostly below about 26%
ROMK primary: modulators of human ROMK potassium channel; AID 1918; Tet-inducible ROMK, thallium flux fluorescence; actives lie on both sides; B-score at 10 µM; 130,000 compounds, 2% hits; P48048;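 active means signal ratio slope over the read window, or its plate-corrected B-score, at least 3 SD from the plate mean, either direction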;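 further: B-score of the F/F0 ratio slope over 7 to 12 s after thallium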
Target sequence (P48048 whole entry, looked up): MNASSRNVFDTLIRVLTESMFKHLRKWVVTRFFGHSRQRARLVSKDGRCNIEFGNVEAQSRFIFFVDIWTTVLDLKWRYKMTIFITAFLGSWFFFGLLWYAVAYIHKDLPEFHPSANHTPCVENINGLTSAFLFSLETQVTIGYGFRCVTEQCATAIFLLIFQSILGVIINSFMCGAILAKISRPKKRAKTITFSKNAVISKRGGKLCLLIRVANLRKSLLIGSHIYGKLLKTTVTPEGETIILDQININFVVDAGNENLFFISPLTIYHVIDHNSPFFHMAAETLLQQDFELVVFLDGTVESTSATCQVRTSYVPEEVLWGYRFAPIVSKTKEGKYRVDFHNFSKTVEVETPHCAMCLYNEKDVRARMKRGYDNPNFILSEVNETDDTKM
SDO1 yeast rescue: restores growth of sdo1-depleted yeast | S. cerevisiae sdo1-depleted JHY4D growth rescue, OD600 30 h; hits give high values; pdr5 snq2 efflux-pump mutant strain | AID 817 | 140,000 compounds, 0.21% hits | z-score at 10 µM;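 active means z-score above 3 at both the 24 hr and the 30 hr optical density reads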;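 further: z-score against mean and SD of all compound wells on the same plate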
INS promoter inh: TRM-6 insulin promoter activity inhibition; 130,000 compounds, 0.9% hits; inhibition, % at 2 µM; TRM-6 cells (human fetal islet line), insulin promoter-eGFP reporter, imaging; reporter expression induced with tamoxifen; AID 1273;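 active means inhibition above the mean plus 3 SD, with well images judged a real hit on visual review, cut at about 60% in these data, passing the limit was not always enough; inconclusive means inhibition over the cutoff but images rejected on review; inactive means inhibition not above the cutoff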
ROMK retest: retested hit modulating human ROMK potassium channel. shares compounds with ROMK primary. ROMK thallium flux, fluorescence ratio; hits give low values. normalized thallium flux (F/F0 slope) at 10 µM. 3,000 compounds, 54% hits;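 active means Flux at 10 µM at least 3 SD below or above vehicle control mean in one or both replicates; inconclusive means no clear call, values can overlap the other calls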
* = called active by the depositor; ? = inconclusive; . = not tested or not shown.

SMILES	Measles CPE	ROMK primary	SDO1 yeast rescue	INS promoter inh	ROMK retest
CCOC(=O)c1cc(-c2ccc(/C=N\n3cnnc3)o2)ccc1Cl	3	.	1.8	30	0.066*
CCCCCCCCCC[n+]1cccc2c3ccccc3ccc21	.	.	.	-107	0.035*
CN1CCN(c2ccccc2NC(=O)COc2ccc(Br)cc2)CC1	4	-2.3	0.22	-41	.
O=C(Cn1nnc(-c2ccccc2)n1)N/N=C/c1ccco1	.	-12*	.	.	0.072
CC(=O)c1cc2c(cc1NC(=O)c1cc3nc(C(C)C)cc(C(F)(F)F)n3n1)OCO2	4	.	0.19	.	0.075
CCOCCCNC(=O)/C(C#N)=C/c1cc(OC)c(O)c([N+](=O)[O-])c1	.	3*	.	.	0.084
O=C(O)C(=O)Cc1c[nH]c2ccccc12	16	-1.3	0.35	41	.
CCn1ncc(Br)c1C(=O)Nc1nccs1	4	-0.0065	0.18	-28	.
COC(=O)c1ccc(OC(=O)c2ccc(OC)c(OC)c2)c(OC)c1	2	-3.9*	-0.36	-18	0.08
Brc1ccc(CSc2nnc(-c3ccco3)o2)cc1	6	-0.13	0.02	24	.
O=C1CCCCCN1Sc1ccccc1	2	.	0.06	.	0.043*
COc1ccc(NC(=O)Nc2ccon2)c(OC)c1	.	-0.0041	.	.	.
CC1CCN(C(=O)CSc2nnc(CSc3ncccn3)n2C)CC1	16	0.16	0.23	-15	.
CCN(CC)C(=O)C1CCCN(c2ccc([N+](=O)[O-])cc2/C=N/NC(=O)c2ccc([N+](=O)[O-])cc2)C1 (configuration not stated)	10	.	0.59	8	?
COC(=O)C1=C(C)N(C)C(C)=C(C(=O)OC)C1c1ccccc1C	6	-4.4*	-0.9	.	0.064*
Cc1ccc(S(=O)(=O)N2CCC(=O)N(C(COCc3ccc(Cl)cc3)Cc3ccccc3)CC2)cc1 (configuration not stated)	3	-4.4*	0	-95	?
CC(O)c1ccc(-n2cnnn2)cc1 (configuration not stated)	3	-0.0017	0.36	14	.
COc1ccc(CN(C2CCCCC2C)S(=O)(=O)c2ccc(S(=O)(=O)N(C)C)cc2)cc1OC (configuration not stated)	4	.	-0.07	-24	0.077
CCN=c1scc(-c2ccc(F)cc2)n1/N=C/c1ccccn1	.	0.46	.	67	.
CCNC(=O)CC1C(=O)N(C)C(=S)N1NC(=O)c1ccc(Cl)cc1 (configuration not stated)	12	.	-0.76	-68	0.076
CCN(CC)c1ccc(/C=C2/C(=O)ON=C2C)cc1	13	-5.7*	-0.52	-12	0.036*
COc1cc(NC(=O)C(=O)NCCN2CCNCC2)c(OC)cc1Cl	.	-0.83	.	19	.
CCC1CCCCN1S(=O)(=O)c1ccc(S(=O)(=O)N(Cc2cccs2)C2CC2)cc1 (configuration not stated)	42*	.	-0.54	.	?
C=CCNS(=O)(=O)CC12CCC(CC1=O)C2(C)C (configuration not stated)	24	-0.81	0.81	19	.
Cc1nc(SCC(=O)N(C)Cc2ccco2)c2c(C)c(C)sc2n1	6	.	-1	.	0.072
SMILES	Measles CPE	ROMK primary	SDO1 yeast rescue	INS promoter inh	ROMK retest
CCCCCn1c(=N)n(CC(O)COc2ccccc2OC)c2ccccc21 (configuration not stated)	2	.	-0.06	.	0.048*
Cc1ccc(N2CCN(S(=O)(=O)N3CCOCC3)CC2)cc1C	.	-0.97	.	.	.
CC(CN1CCNCC1)(NS(=O)(=O)c1ccccc1)c1ccccc1 (configuration not stated)	7	-4.5*	-1.6	7	0.062*
CCOC(=O)N1CCN(S(=O)(=O)c2ccc3c(c2)SC(C)C(=O)N3)CC1 (configuration not stated)	3	.	0.76	-9	0.067*
O=c1oc(-c2cccs2)nc2sc3c(c12)CCC3	3	.	0.85	-15	.
Cc1ccnc(NS(=O)(=O)c2ccc(NC(=O)CN3C(=O)CCC3=O)cc2)n1	.	2.6*	.	29	0.082
O=C(OCC(=O)N1CCc2ccccc21)c1cccnc1Cl	6	.	0.45	20	.
C/C(Cl)=C\Cn1c(N2CCCC2)nc2c1c(=O)[nH]c(=O)n2C	6	.	-0.34	24	0.076
O=C1NC(=S)S/C1=C\c1coc2ccc(O)cc2c1=O	.	.	.	.	0.032*

Assay outcomes: PubChem, several laboratories
